Our source for the growth values is PubChem BioAssay (NCI).

This is part of a sample that, as a whole, favours compounds with a hit. Of some 83,000 tested, about 20% had one in any assay.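 Compound tested at a single concentration for 48 hours in 96-well plates; a percent growth value below 10 was scored as active.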 Unmarked numbers belong to inactive results. Calls of active or inactive are those of the source.

Holding throughout (experiment): NCI-60 one-dose screen, 48 h (100 = growth as untreated, 0 = no growth, -100 = all killed)
Common to all, as to conditions: 10 µM unless noted

Assay [1] concerns SK-MEL-2 melanoma.
In assay [2] the test system is EKVX NSCLC.
Assay [3] relates to SN12C renal.
Assay [4] has as its system UO-31 renal.
Assay [5] relates to TK-10 renal.
The subject of assay [6] is ACHN renal.
In assay [7] the test system is CAKI-1 renal.
For assay [8], the system named is A498 renal.
Assay [9] has as its system CCRF-CEM leukemia.
For assay [10], the system named is MOLT-4 leukemia.
Assay [11] concerns SR leukemia.
Assay [12] relates to RPMI-8226 leukemia.
For assay [13], the system named is OVCAR-8 ovarian.
For assay [14], the system named is OVCAR-5 ovarian.
Assay [15] deals with OVCAR-4 ovarian.
Assay [16] concerns SK-OV-3 ovarian.
The subject of assay [17] is IGROV1 ovarian.
Assay [18] concerns OVCAR-3 ovarian.
Assay [19] relates to HS 578T breast.
The test system of assay [20] is NCI/ADR-RES ovarian.

`N#C/C(=C\c1ccc(-c2cccc(C(F)(F)F)c2)o1)c1ccccc1`: the growth in [1] is 98.9%; in assay [2], 67%; in assay [3], 90.2%; in [4], 68.7%; in assay [5], 150%; in assay [6], 85.2%. Also, the growth in assay [7] was 69%; in assay [8], 102%; in [9], 97%; in assay [10], 89.7%; in assay [11], 86.3%; in assay [12], 90.9%. The growth in assay [13] was 101%; in [14] it was 96.9%; in assay [15] it was 79%; in assay [16] it was 84.7%; in [17], 59.9%; in [18], 95.6%. The growth was 86.7% in assay [19] and 101% in [20].

As for `C=C(C)[C@@H]1CCC[C@]2(C(=O)O)CC[C@]3(C)[C@@H](CC[C@@H]4[C@@]5(C)C/C(=C/c6ccncc6)C(=O)C(C)(C)[C@@H]5CC[C@]43C)[C@@H]12`, the growth in assay [1] is 48.3%; in assay [2] it was 24.9%; in assay [3] it was 25.7%; in assay [4] it was 19.7%; in assay [5] it was 52.2%; in [6] it was 26.8%. For the same molecule, the growth was 31.4% in assay [7]; 57.7% in assay [8]; 0.771% (active) in assay [9]; 6.38% (active) in assay [10]; 3.51% (active) in assay [11]; -9.5% (active) in assay [12]. Further, the growth in [13] was 24.9%; in [14], 47.9%; in assay [15], 28.4%; in assay [16] it was 78%; in [17], 22.6%; in assay [18], 11.5%. Also, the growth was 53% in assay [19] and 37.5% in assay [20].

Regarding `C=CCOC(=O)C1=C(C)N(CC)C(=O)NC1c1c(Cl)n(C)c2ccccc12` (stereo not given), the growth is 108% in assay [1]; 98.4% in assay [2]; 102% in assay [3]; 76.1% in [4]; 102% in [5]; 82.2% in assay [6]. Moreover, the growth is 61.5% in [7]; 95% in assay [8]; -28% (active) in [9]; 93.7% in assay [10]; 96.1% in assay [11]; 93.8% in assay [12]. Further, the growth was 98.2% in assay [13]; 90% in assay [14]; 103% in assay [15]; 102% in [16]; 98.9% in assay [17]; 108% in [18]. The growth is 96.4% in assay [19] and 94.1% in assay [20].

Regarding `NC1=Nc2cc(OCCCCN3Cc4ccccc4C3)c(OCC3CC3)cc2C12CCCC2`, the growth is 12.5% in [1]; 64.7% in [2]; 66.5% in [3]; 43.2% in assay [4]; 87.1% in [5]; 65.7% in assay [6]. The growth was 1.68% (active) in assay [7]; -0.354% (active) in [8]; 37.7% in [9]; 29.9% in assay [10]; 11.3% in assay [11]; 5.52% (active) in [12]. For the same molecule, the growth was 45.1% in assay [13]; 65.3% in [14]; 39.6% in [15]; 93.4% in [16]; 50% in assay [17]; 52.5% in assay [18]. Also, the growth was 53.3% in assay [19] and 73.2% in assay [20].

`Cc1[nH]c(C2CC(c3ccc(C(F)(F)F)c(F)c3)=NN2c2ccccc2)c(C)c1C(=O)NCC(F)(F)F` (stereo not given): the growth in assay [1] is 104%; in [2], 69.3%; in assay [3], 90.7%; in assay [4], 58.8%; in [5], 151%; in assay [6], 95.8%. The growth was 59% in [7]; 48.2% in assay [8]; 79.4% in assay [9]; 58.3% in assay [10]; 81.6% in assay [11]; 70.7% in assay [12]. Besides, the growth in assay [13] is 87.8%; in assay [14], 94.8%; in assay [15], 92.5%; in [16], 85.6%; in [17], 67.3%; in assay [18], 98.2%. Also, the values for the growth in assay [19] and in assay [20] were 87% and 89.7%, respectively.

With `COc1cc2c(c(OC)c1OC)C(=O)CC(c1cccc(NC(=O)c3ccc(C#N)cc3)c1)O2` (stereo not given), the growth is 69% in assay [1]; 83.8% in [2]; 83% in assay [3]; 62.8% in assay [4]; 89.4% in [5]; 81.2% in assay [6]. Further, the growth in [7] is 77.1%; in [8], 82.2%; in [9], 25.3%; in assay [10], 27%; in assay [11], 41.7%; in assay [12], 30.8%. Also, the growth in assay [13] is 40.9%; in [14], 101%; in [15] it was 63%; in assay [16] it was 99.1%; in [17] it was 85.5%; in assay [18], 76.5%. For the same molecule, the growth is 90.3% in assay [19] and 50.7% in assay [20].

Turning to `N#CC1CCc2c(c(-c3ccc4nc(N)sc4c3)nc3ccc4[nH]ncc4c23)C1` (stereo not given), the growth in assay [1] was 51.7%; in assay [2] it was 64.8%; in assay [3], 62.5%; in assay [4], 31.2%; in assay [5] it was 41.6%; in assay [6] it was 29.6%. In addition, the growth in assay [7] is 11.3%; in assay [8] it was -3.66% (active); in [9], 42.6%; in assay [10] it was 17.2%; in [11], 9.04% (active); in assay [12], 43.4%. For the same molecule, the growth in [13] was 46.4%; in assay [14], 65.5%; in [15], 64.9%; in [16], 33.7%; in [17], 53.2%; in assay [18], 69.7%. The growth in assay [19] is 30.9%; in assay [20], 63.7%.

Regarding `CCOC(=O)C(=CNc1cnc(Nc2ccc(N3CCOCC3)cc2)nc1Oc1ccc(OC)cc1)C(=O)OCC`, the growth in [1] is 91.8%; in [2] it was 87.1%; in [3] it was 26.6%; in assay [4], 11.3%; in [5] it was -26% (active); in assay [6], 19%. The growth was 25.1% in assay [7]; 42.1% in assay [8]; 37.7% in [9]; 60.5% in assay [10]; 31.6% in [11]; 42.2% in [12]. The growth in [13] is 43.1%; in assay [14] it was 71.5%; in assay [15], -43.1% (active); in [16] it was 55.5%; in assay [17] it was 26.8%; in [18] it was -9.17% (active). For the same molecule, the growth was 35% in [19] and 54.4% in assay [20].
